Measured values: PubChem BioAssay
Inconclusive results are not listed. Calls of active or inactive are those of the source. Unless noted, cut-off not given; nearly all actives show AC50 up to about 30 µM.

Experiments:
[1] = Wnt pathway potentiators raising nuclear beta-catenin – imaging, WNT3A-conditioned medium, mouse C2C12, NPC library, primary screen (AID 1117326; in the data active means nuclear beta-catenin stimulation mostly above about 4.2%, no sharp cut-off; inactive means mostly below about 10%; further: reference of the scale not given here); conditions: stronger effect = higher value
[2] = stimulators of insulin release from INS-1E, primary screen, cell-based, 5 mM glucose, NPC library (AID 1117329;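 active means compound raises insulin release from rat beta cells at 5 mM glucose, no numeric limit stated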; further: reference of the scale not given here); conditions: rat INS-1E insulin secretion, at 10 µM, stronger effect = higher value
[3] = growth inhibition of GSK3B-pretreated HCT116 cells – cell-based, CellTiter-Glo, 0.2 to 20 µM (AID 1117336;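 active means compounds lowering colon cancer cell viability after pretreatment blocking the GSK3B kinase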); conditions: HCT116 viability after GSK3B inhibitor, at 20 µM, stronger effect = higher value
[4] = inhibition of endothelial tube formation, primary screen, imaging, VEGF stimulated, CD31 staining, tube area, NPC library (AID 1117340;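 active means compound that reduces growth-factor-driven endothelial tube area in a mixed cell culture, no cutoff stated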); conditions: VEGF-stimulated ADSC/ECFC co-culture, at 10 µM, stronger effect = higher value
[5] = GLP1 release stimulators, primary, NCI-H716, NPC library (AID 1117341;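 active means compound raises GLP1 secretion from the human gut endocrine cells, with no numeric limit stated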; further: reference of the scale not given here); conditions: NCI-H716 cells, at 10 µM, stronger effect = higher value
[6] = HCT116 colon cancer cell growth inhibition, primary screen, CellTiter-Glo luminescence, NPC library (AID 1117342;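 active means compounds that lower survival of HCT116 colon cancer cells in the luminescence readout, no numeric limit stated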); conditions: at 20 µM (top of the series)
[7] = reduced SW480 viability measured with CellTiter-Glo, NPC library, primary (AID 1117343;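 active means compounds that lower viability of the colon cancer cells in the luminescence readout, with no numeric limit stated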); conditions: CellTiter-Glo luminescence; at 20 µM (top of the series) unless noted
[8] = NPC library primary testing for decreased DLD-1 cell viability via CellTiter-Glo (AID 1117346;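 active means compounds that lower survival of DLD-1 colon cancer cells in the luminescence readout, no cutoff given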); conditions: DLD-1 viability, CellTiter-Glo luminescence; at 20 µM (top of the series)
[9] = viability loss in pontine glioma line – cell-based, SU-DIPG-XIII, MIPE4.0, CellTiter-Glo, qHTS, dose response (AID 1347061; cut-off not given, nearly all actives have AC50 up to about 37 µM;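 further: cells exposed to compound for 48 hours before readout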); conditions: CellTiter-Glo ATP luminescence
[10] = viability loss in pontine glioma line – cell-based, JHH-DIPG-1, MIPE4.0, CellTiter-Glo, qHTS, dose response (AID 1347062; cut-off not given, nearly all actives have AC50 up to about 27 µM;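 on AC50: cells exposed to compound for two days before readout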); conditions: JHH-DIPG-1 viability, CellTiter-Glo ATP luminescence
[11] = viability loss in pontine glioma line – cell-based, SU-DIPG-IV, MIPE4.0, CellTiter-Glo, qHTS, dose response (AID 1347063); conditions: CellTiter-Glo ATP luminescence;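 further: compound exposure lasted 48 hours before the viability readout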
[12] = growth inhibition of DIPG cells – cell-based, MIPE4.0 library, CellTiter-Glo luminescence, qHTS (AID 1347066); conditions: SU-DIPG-VI viability, CellTiter-Glo ATP luminescence;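 further: cells exposed to compound for 48 hours before readout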
[13] = growth inhibition of DIPG cells – cell-based, MIPE5.0 library, qHTS (AID 1347068; cut-off not given, nearly all actives have IC50 up to about 30 µM); conditions: SU-DIPG-XXV viability
[14] = viability loss with induced miR-34 in A549 – imaging, A549 dox-inducible miR-34, nuclei and caspase counts, primary screen (AID 1347080;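 active means compounds whose cell count with miR-34 switched on is under 0.7 times the count with it off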); conditions: A549 miR-34 inducible, Hoechst nuclei count, 48 h
[15] = MELAS cybrid and Rieske KO viability enhancers – cell-based, MELAS cybrids, Rieske KO mouse fibroblasts, CellTiter-Glo, primary screen (AID 1508586;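 active means mean z-score across replicates of 1.96 or higher in either the MELAS or the Rieske mutant cell line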;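 further: z relative to plate mean and SD of compound and empty wells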); conditions: low glucose
[16] = viability loss in pontine glioma line – cell-based, SU-DIPG-XXV, MIPE5.0, CellTiter-Glo, qHTS, dose response (AID 1347065; cut-off not given, nearly all actives have AC50 up to about 26 µM;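 further: cells exposed to compound for 48 hours before ATP readout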); conditions: CellTiter-Glo ATP luminescence
[17] = stronger effect = lower value, cell number ratio, induced over uninduced
[18] = measured here: relative caspase fold change +Dox/-Dox
[19] = measured here: total cells with miR-34 induction, stronger effect = lower value
[20] = measured here: total cells without miR-34 induction
[21] = MELAS cybrid survival, CellTiter-Glo 48 h, stronger effect = higher value
[22] = Rieske KO mouse fibroblast survival, CellTiter-Glo 72 h

CC(=O)N[C@H]1[C@H]([C@H](O)[C@H](O)CO)OC(C(=O)O)=C[C@@H]1N=C(N)N
inactive: nuclear beta-catenin stimulation ([1]; at 10 µM) 0.9% | insulin secretion stimulation [2] -2.6% | viability decrease [3] -14.4% | tube area decrease [4] 7.8% | GLP1 secretion stimulation [5] -2.9% | inhibition of viability [6] -2.4% | viability decrease (inhibition) [7] 19.9% | viability decrease (inhibition) [8] 2.95% | outcome [9] | outcome [10] | outcome [11] | outcome [12]
0.5%: nuclear beta-catenin stimulation ([1]; stimulation, at 2 µM)

CCOC(=O)c1ccc(C#Cc2ccc3c(c2)C(C)(C)CCS3)nc1
4.9%: nuclear beta-catenin stimulation ([1]; stimulation, at 2 µM)
0.684: z-score [15, 22]
active: viability decrease [3] 91.1% | inhibition of viability [6] 98.6% | viability decrease (inhibition) [7] 126% | viability decrease (inhibition) [8] 98.1%
inactive: nuclear beta-catenin stimulation ([1]; at 10 µM) 6% | insulin secretion stimulation [2] -1.4% | tube area decrease [4] -6% | GLP1 secretion stimulation [5] -0.3% | outcome [10] | outcome [12] | outcome [13] | fold change [14, 17] 0.864 | z-score [15, 21] 0.367
8970: cell count [14, 20]
0.957: fold change [14, 18]
7750: cell count [14, 19]

Cc1cc(=O)c2c(O)c3c(O)cc(=O)c4c3c3c(cc(O)c1c23)C(C)(C)C=4O
active: nuclear beta-catenin stimulation ([1]; at 10 µM) 46.6% | viability decrease [3] 117% | tube area decrease [4] 54.9% | inhibition of viability [6] 124% | viability decrease (inhibition) [7] 158% | viability decrease (inhibition) [8] 101% | AC50 [9] 11800 nM | AC50 [10] 743 nM | AC50 [11] 469 nM | AC50 [12] 105 nM
inactive: insulin secretion stimulation [2] 0.4% | GLP1 secretion stimulation [5] 8%
68.1%: nuclear beta-catenin stimulation ([1]; stimulation, at 2 µM)

CC(=O)OCC(=O)[C@@]12N=C(C)O[C@@H]1C[C@H]1[C@@H]3CCC4=CC(=O)C=C[C@]4(C)[C@H]3[C@@H](O)C[C@@]12C
3.9%: nuclear beta-catenin stimulation ([1]; stimulation, at 2 µM)
1.06: z-score [15, 22]
inactive: nuclear beta-catenin stimulation ([1]; at 10 µM) 1.5% | insulin secretion stimulation [2] 2.95% | viability decrease [3] 0.4% | tube area decrease [4] 2.2% | GLP1 secretion stimulation [5] 1.7% | inhibition of viability [6] -21.6% | viability decrease (inhibition) [7] 14.8% | viability decrease (inhibition) [8] -6.8% | outcome [9] | outcome [10] | outcome [12] | outcome [13] | z-score [15, 21] 0.598

Cc1nnc(C(=O)NC(C)(C)c2nc(C(=O)NCc3ccc(F)cc3)c(O)c(=O)n2C)o1
0.5%: nuclear beta-catenin stimulation ([1]; stimulation, at 2 µM)
-0.0651: z-score [15, 22]
1.04: fold change [14, 18]
inactive: nuclear beta-catenin stimulation ([1]; at 10 µM) -0.2% | insulin secretion stimulation [2] 2.5% | viability decrease [3] -5.9% | tube area decrease [4] 13.9% | GLP1 secretion stimulation [5] -0.3% | inhibition of viability [6] 1% | viability decrease (inhibition) [7] 31.6% | viability decrease (inhibition) [8] 6.7% | outcome [9] | outcome [11] | outcome [16] | outcome [12] | outcome [13] | fold change [14, 17] 0.902 | z-score [15, 21] -0.159
7710: cell count [14, 19]
8560: cell count [14, 20]
